Shown are actives, neighbours in structure and some others; about 6.6% of the full set was active somewhere.
Autofluor counter: flagged as autofluorescent in microsphere protease counterscreen. compound autofluorescence counterscreen, microsphere flow cytometry; active compounds read high. fluorescence intensity (concentration not given with the values). hit rate 3.1% among 360,000. AID 624483; in the data active = fluorescence intensity above about 16000; inconclusive = no clear call, values can overlap the other calls
BoNT F protease: BoNT F light chain protease inhibition | Multiplex microsphere protease cleavage assay, flow cytometry | inhibition, % at 10 µM | hit rate 0.22% among 360,000 | AID 588497; in the data active = inhibition above about 35%, passing the limit was not always enough; inconclusive = no clear call, values can overlap the other calls; also: plate controls were buffer without enzyme for full effect and enzyme alone for no effect
BoNT A protease: inhibitors of Botulinum neurotoxin A light chain protease; hit rate 0.17% among 360,000; multiplex microsphere protease substrate cleavage, flow cytometry; inhibition, % at 10 µM; also: plate controls were buffer without enzyme for full effect and enzyme alone for no effect
GDH-TPI counter-1: GDH-TPI coupled enzyme inhibition counter-screen; hit rate 1.2% among 360,000; inhibition, % at 4.8 µM; GDH-TPI coupled enzyme counterscreen, NADH absorbance; in the data active = inhibition above about 30%;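 also: 0% = DMSO wells and 100% = wells lacking the enzyme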
Anthrax LF prot: anthrax lethal factor protease inhibition; P15917; multiplex microsphere protease cleavage assay, LF; inhibition, % at 10 µM; hit rate 0.12% among 360,000; AID 588501; also: plate controls were buffer without enzyme for full effect and enzyme alone for no effect
Mtb FBA inh: inhibitors of M. tuberculosis fructose-bisphosphate aldolase; P9WQA3; purified M. tuberculosis FBA, fluorescence read-out; inhibition, % at 1 µM; hit rate 2.3% among 360,000; AID 588726; in the data active = inhibition above about 27%;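 also: 0% = vehicle and 100% = reference inhibitor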
Mtb FBA confirm: Mtb FBA inhibition, confirmed; purified M. tuberculosis FBA, fluorescence read-out; hit rate 78% among 5,600; inhibition, % at 1 µM; shares compounds with Mtb FBA inh; in the data active = inhibition above about 27%;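 also: 0% = vehicle wells and 100% = reference inhibitor wells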
GDH-TPI counter-2: GDH-TPI inhibition counter-screen for FBA inhibitors; shares compounds with Mtb FBA inh; GDH-TPI coupled enzyme counterscreen, fluorescence; inhibition, % at 1 µM; hit rate 81% among 5,600; AID 652141; in the data active = inhibition above about 10%
* = called active by the depositor; ? = inconclusive; · = no result given; + = active, no number. Rule as the data show it, unless noted: active = inhibition above about 30%; inconclusive = no clear call, values can overlap the other calls; inactive = below that.

SMILES	Autofluor counter	BoNT F protease	BoNT A protease	GDH-TPI counter-1	Anthrax LF prot	Mtb FBA inh	Mtb FBA confirm	GDH-TPI counter-2
O=C(Nc1ccc2ccccc2c1)c1ccc(NS(=O)(=O)c2ccc(Br)s2)cc1	2603	8	1	5	-1	0	·	·
CC(=O)O[C@@H]1C[C@@]2(C)[C@@H](CC[C@H]2[C@@H](C)/C=C\CC(C)C)C2=C[C@@H](O)[C@@]3(O)C[C@@H](O)[C@H](O)C[C@]3(CO)[C@]21O	5024	-4	-1	-6	-2	2	·	·
O=c1oc(-c2ccccc2)cc2ccccc12	5266	5	0	11	-6	44*	71*	47*
COCCCNc1ncnc2c1sc1nc(-c3ccco3)c3c(c12)CC(C)(C)OC3	5285	?	-2	39*	-11	39*	98*	94*
COc1ccc(C2CC(=O)Oc3c2c(=O)n(C)c2ccccc32)c(OC)c1OC (centres undefined)	4254	-3	0	3	-2	37*	-21	-19
Cc1ccccc1-c1nc(CS(=O)(=O)CC(=O)NCCCN2CCCC2)c(C)o1	5990	-12	0	-8	-3	-2	·	·
Cc1cc(=O)oc2cc(OCC(=O)N3CCC(C(=O)O)(c4ccccc4)CC3)ccc12	4902	-3	0	13	1	28*	19	26*
COc1cccc(N2C(=O)C(Cc3c[nH]c4ccccc34)NC2=S)c1 (centres undefined)	2372	3	0	1	1	-1	·	·
c1ccc(-c2nnc(-c3ccccc3)o2)cc1	5674	0	0	5	-2	4	·	·
Nc1c(C(=O)C2CC2)sc2nc(-c3cccs3)cc(C(F)(F)F)c12	4416	14	20	2	16	57*	44*	30*
CCOC(=O)CN1C(=O)C(=O)N(Cc2ccccc2F)C1=O	3849	-10	0	-5	-9	9	·	·
CCCCc1nnc(NC(=O)c2ccc(N3CCCC3=O)cc2)s1	3943	?	4	4	-4	5	·	·
COc1cc(Cn2c(N)c(C#N)c3nc4ccccc4nc32)cc(OC)c1	6656	1	4	17	-4	109*	+	173*
CCCCCCc1c(C)c2ccc(OCC(=O)N[C@@H](Cc3ccccc3)C(=O)O)cc2oc1=O	5456	-2	0	12	-9	73*	+	+
COc1cc(C2c3c(oc4ccccc4c3=O)C(=O)N2Cc2ccco2)ccc1O (centres undefined)	2510	5	0	14	-1	-4	·	·
CCOC(=O)C(CCCP(=O)(c1ccccc1)c1ccccc1)(NC(C)=O)C(=O)OCC	4141	?	-1	3	19	0	·	·
CCCC(=O)NC(c1ccco1)c1cc(Cl)c2cccnc2c1O (centres undefined)	2819	-12	-1	0	3	0	·	·
COCCCNC(=O)CCc1c(C)nc2c(c(C)nn2-c2ccccc2)c1C	2931	-12	-1	4	-4	41*	52*	44*
COc1ccc(C(=O)C2CCCN(C(=O)c3cccnc3SC)C2)c(C)c1 (centres undefined)	3348	-2	0	-3	-4	5	·	·
CC(=O)Nc1cc(-c2ccc(F)cc2)cn2c(-c3ccc(S(C)(=O)=O)cc3)cnc12	4113	6	0	15	7	57*	89*	69*
Cc1c(O)c(CN2CCCC2)cc2c1oc(=O)c1ccccc12	11050	-11	-2	8	7	1	·	·
O=C(O)c1cc(-c2c[nH]c3ccccc23)nc2cc3ccccc3cc12	·	·	·	17	·	55*	75*	75*
CNC(=O)Cn1nc(-c2ccc(Cl)cc2)c2ccccc2c1=O	3089	-6	-1	3	4	1	·	·
O=Cc1ccc(-c2nc3ccccc3s2)o1	2561	-1	2	18	1	33*	31*	30*
Cc1ccc(CNC(=O)C2CCN(S(=O)(=O)c3c(C)noc3/C=C/N(C)C)CC2)cc1	5505	5	3	23	3	-5	·	·
SMILES	Autofluor counter	BoNT F protease	BoNT A protease	GDH-TPI counter-1	Anthrax LF prot	Mtb FBA inh	Mtb FBA confirm	GDH-TPI counter-2
O=C(COC(=O)c1ccccc1NCCO)NCCC1=CCCCC1	5498	4	-1	3	-1	63*	175*	130*
COc1ccccc1-n1c(=O)[nH]c2c(C(N)=O)nc(-c3cccnc3)nc21	4256	2	0	28	-4	39*	4	4
CCOC(=O)C1=CN(Cc2ccco2)S(=O)(=O)NC1c1ccc(F)c(Cl)c1 (centres undefined)	3842	-5	0	-3	-2	-1	·	·
COc1ccc2c(c1)c(=O)oc1c(C)c(OCc3cc(C(=O)O)oc3C)ccc12	3648	12	0	3	-3	43*	-4	-7
COc1ccc(/C=N/Nc2ccc(C(=O)O)cc2)cc1Br	4798	-4	0	24	0	2	·	·
COc1ccc(CCNc2oc(-c3ccco3)nc2C#N)cc1	11194	-13	-2	9	0	54*	145*	133*
COCOc1ccc(-c2cc(=O)c3c(OCOC)cc(OCOC)cc3o2)cc1	4285	0	0	21	1	64*	106*	64*
CCN1C[C@]2(COC(=O)c3ccccc3N)CC[C@H](OC)C34[C@@H]5C[C@H]6[C@H](OC)[C@@H]5[C@](O)(C[C@@H]6OC)[C@@](O)([C@H]13)[C@@H](OC)[C@@H]42	4172	10	0	2	-4	43*	59*	39*
COc1ccc2oc(C(=O)OC(C)C(=O)NC3(C#N)CCCCC3)c(C)c2c1 (centres undefined)	·	·	·	-7	·	28*	39*	29*
O=C(CSc1ccccc1F)NC(=O)NC1CCCC1	4128	5	0	1	-9	2	·	·
CCOCCCNC(=S)NCCCNc1nc2c(C)cc(C)cc2cc1C#N	4693	-12	23	6	14	38*	+	147*
CN1c2ccccc2Oc2nnc(N3CCN(Cc4ccccc4)CC3)cc21	4359	0	-1	6	-2	57*	87*	82*
O=C(NCc1ccccc1)C1Cc2c(-c3ccc4c(c3)OCO4)ccnc2O1 (centres undefined)	2884	0	0	4	-8	65*	+	+
CCOc1ccc(-c2c(=O)n(OCc3ccccc3Br)c3ccccc3[n+]2[O-])c(OCC)c1	4167	-2	0	3	-2	1	·	·
Cc1oc2c(c(C)cc3oc(=O)c(CC(=O)NCCC(=O)O)c(C)c32)c1C	3211	15	-2	23	8	31*	159*	99*
CC(C)C[C@H]1CN(CCCC[C@H]2CNC(=O)C(=O)N2CCC2CCCCC2)C(=O)C(=O)N1CCc1ccccc1	5751	-10	-1	·	5	·	·	·
Cc1ccc(C)c(NC(=O)C(Sc2nnc(-c3cccs3)o2)c2ccccc2)c1 (centres undefined)	2034	13	1	8	0	-2	·	·
C[n+]1ccccc1/C=C/c1ccc(C#N)cc1	4037	?	4	20	-7	1	·	·
CS(=O)(=O)NN1C(=O)c2ccccc2NC12CCCC2	2546	-1	-1	7	-2	35*	131*	107*

Screening results deposited in PubChem BioAssay by several laboratories.
